# Laboratory results reported in paper PMC10812921, “Transcriptional Coactivator BOB1 (OBF1, OCA-B) Modulates the Specificity of DNA Recognition by the POU-Domain Factors OCT1 and OCT2 in a Monomeric Configuration”.
# Experiments:
# POU1 (OCT1 POU domain) = POU1 (OCT1 POU domain) (human, UniProt P14859 260-458); assay: EMSA-SELEX-seq; no BOB1; 20 mM Tris-HCl pH 7.6, 140 mM NaCl, 10% glycerol, 0.5 mM EDTA, 0.05% Triton X-100, 0.1 mg/mL BSA, 0.1 mg/mL poly(dI-dC), 5 mM DTT, room temperature, 20 min; high values mean tight binding; conditions: protein: recombinant; dsDNA, one strand shown
# Sequence of POU1 (OCT1 POU domain) (P14859 260-458): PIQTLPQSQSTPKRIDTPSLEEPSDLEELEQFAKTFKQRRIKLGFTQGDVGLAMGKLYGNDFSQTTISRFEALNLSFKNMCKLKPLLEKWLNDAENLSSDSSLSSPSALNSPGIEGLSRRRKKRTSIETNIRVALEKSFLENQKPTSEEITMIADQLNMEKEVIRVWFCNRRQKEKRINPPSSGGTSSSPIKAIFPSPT
# Summary of the method: (§1)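 Binding preference is the percentage of sequenced 8-mers matching a motif pattern. Tagged POU-domain proteins expressed in E. coli BL21 were purified under denaturing conditions and renatured. For binding, 30 ng protein met 300 ng of a PCR-amplified double-stranded random 35-nt library, with or without 28 ng coactivator protein, in 20 μL Tris–HCl pH 7.6 binding buffer for 20 min at RT. Complex bands were cut from native 6% PAGE, eluted and PCR-amplified over four rounds, then Illumina-sequenced.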
# POU2 (OCT2 POU domain) = target: T1, POU2 (OCT2 POU domain) (human, UniProt P09086 175-386); assay: as above; conditions: protein: recombinant; dsDNA, one strand shown
# T1 sequence: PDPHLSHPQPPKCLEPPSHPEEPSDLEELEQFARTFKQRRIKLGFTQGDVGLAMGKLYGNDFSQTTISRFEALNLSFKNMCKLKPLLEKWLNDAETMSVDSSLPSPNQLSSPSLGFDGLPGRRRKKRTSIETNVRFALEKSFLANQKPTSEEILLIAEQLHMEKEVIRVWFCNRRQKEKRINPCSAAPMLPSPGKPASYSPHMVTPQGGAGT
# Summary of the method: as §1
# [1] = target: POU1 (OCT1 POU domain);BOB1 (OBF1, OCA-B) (human;human, UniProt P14859;Q16633 260-458;1-256, |); assay: EMSA-SELEX-seq; with BOB1 (ternary complex band); 20 mM Tris-HCl pH 7.6, 140 mM NaCl, 10% glycerol, 0.5 mM EDTA, 0.05% Triton X-100, 0.1 mg/mL BSA, 0.1 mg/mL poly(dI-dC), 5 mM DTT, room temperature, 20 min; high values mean tight binding; conditions: protein: recombinant;recombinant; copies: 1;1; dsDNA, one strand shown
# Summary of the method: as §1
# [2] = target: T2, POU2 (OCT2 POU domain);BOB1 (OBF1, OCA-B) (human;human, UniProt P09086;Q16633 175-386;1-256, |); assay: as above; conditions: protein: recombinant;recombinant; copies: 1;1; dsDNA, one strand shown
# T2 sequence 1: T1 sequence
# T2 sequence 2: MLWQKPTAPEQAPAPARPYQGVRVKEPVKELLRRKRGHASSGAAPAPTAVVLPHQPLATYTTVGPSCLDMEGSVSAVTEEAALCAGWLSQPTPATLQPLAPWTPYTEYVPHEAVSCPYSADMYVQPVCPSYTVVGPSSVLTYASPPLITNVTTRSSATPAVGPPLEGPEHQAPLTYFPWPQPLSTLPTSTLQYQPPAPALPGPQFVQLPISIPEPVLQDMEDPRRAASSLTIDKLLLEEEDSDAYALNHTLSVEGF
# Summary of the method: as §1
Sequence,binding signal (POU1 (OCT1 POU domain)),binding signal (POU2 (OCT2 POU domain)),binding signal [1],binding signal [2]
ACCCAAAA,0.0214 % of ANNNNAAN 8-mers,0.015 % of ANNNNAAN 8-mers,0.0246 % of ANNNNAAN 8-mers,0.0206 % of ANNNNAAN 8-mers
AAGCCAAT,0.0282 % of ANNNNAAN 8-mers,0.0247 % of ANNNNAAN 8-mers,0.0261 % of ANNNNAAN 8-mers,0.0272 % of ANNNNAAN 8-mers
ATCTCAAC,0.0252 % of ANNNNAAN 8-mers,0.027 % of ANNNNAAN 8-mers,0.0254 % of ANNNNAAN 8-mers,0.0264 % of ANNNNAAN 8-mers
AGCATAAG,0.105 % of ANNNNAAN 8-mers,0.129 % of ANNNNAAN 8-mers,0.0441 % of ANNNNAAN 8-mers,0.0627 % of ANNNNAAN 8-mers
AAAGCAAA,0.106 % of ANNNNAAN 8-mers,0.0754 % of ANNNNAAN 8-mers,0.179 % of ANNNNAAN 8-mers,0.0908 % of ANNNNAAN 8-mers
AACTTAAT,0.0995 % of ANNNNAAN 8-mers,0.117 % of ANNNNAAN 8-mers,0.0613 % of ANNNNAAN 8-mers,0.0677 % of ANNNNAAN 8-mers
AGAGAAAA,0.0702 % of ANNNNAAN 8-mers,0.065 % of ANNNNAAN 8-mers,0.0574 % of ANNNNAAN 8-mers,0.0504 % of ANNNNAAN 8-mers
AGAGGAAC,0.0229 % of ANNNNAAN 8-mers,0.0339 % of ANNNNAAN 8-mers,0.0234 % of ANNNNAAN 8-mers,0.0264 % of ANNNNAAN 8-mers
ATTTGAAG,0.0713 % of ANNNNAAN 8-mers,0.0604 % of ANNNNAAN 8-mers,0.0909 % of ANNNNAAN 8-mers,0.0545 % of ANNNNAAN 8-mers
AATGGAAA,0.242 % of ANNNNAAN 8-mers,0.155 % of ANNNNAAN 8-mers,0.268 % of ANNNNAAN 8-mers,0.164 % of ANNNNAAN 8-mers
AGAAGAAT,0.0515 % of ANNNNAAN 8-mers,0.0737 % of ANNNNAAN 8-mers,0.0597 % of ANNNNAAN 8-mers,0.0603 % of ANNNNAAN 8-mers
AAAGCAAC,0.0256 % of ANNNNAAN 8-mers,0.0259 % of ANNNNAAN 8-mers,0.0281 % of ANNNNAAN 8-mers,0.0272 % of ANNNNAAN 8-mers
ACTACAAT,0.0309 % of ANNNNAAN 8-mers,0.0282 % of ANNNNAAN 8-mers,0.0285 % of ANNNNAAN 8-mers,0.0338 % of ANNNNAAN 8-mers
AATGGAAG,0.101 % of ANNNNAAN 8-mers,0.076 % of ANNNNAAN 8-mers,0.0644 % of ANNNNAAN 8-mers,0.0792 % of ANNNNAAN 8-mers
AAGACAAG,0.0259 % of ANNNNAAN 8-mers,0.0305 % of ANNNNAAN 8-mers,0.0261 % of ANNNNAAN 8-mers,0.0281 % of ANNNNAAN 8-mers
